For 33 molecules, growth results are on record in PubChem BioAssay (NCI).

Compounds without any hit were thinned out: in the full panel of roughly 83,000, 20% have a hit.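 48-hour exposure, single concentration, 96-well plates; percent growth endpoint where 0 means no net growth. Active: below 10.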 Unmarked numbers belong to inactive results. Activity calls are given as the source filed them.

The test concerns CAKI-1 renal. In words: NCI-60 one-dose screen, 48 h (100 = growth as untreated, 0 = no growth, -100 = all killed). The settings on record: 10 µM unless noted.
For the molecule `COc1cc2c(-c3nc4cc(Cl)c(F)cc4s3)cc(=O)oc2c(C)c1OC`, the growth was -78.5% (active).

`COc1cc(C2=NN(C(C)=O)C(c3ccc(OC(C)=O)cc3OC(C)=O)O2)c(OC(C)=O)c2ccccc12` (stereo not drawn): the growth was 8.08% (active). The figure for `Cc1ccc2c(c1)O/C(=C\c1ccc([N+](=O)[O-])o1)C2=O` is 36.8%; for `O=C(/C(=C/c1cccc([N+](=O)[O-])c1)c1ccccc1)c1ccccc1` it is 47.7%; for `CC1(C)OC(=O)C(=Cc2ccccc2Br)C(=O)O1` it is 94.8%.

With `c1ccc(-c2nnc(Nc3nnc(-c4ccccc4)s3)s2)cc1`, the growth was 87.9%. Take `COc1cc(/C=C/C(=O)Nc2ccc3c(c2)/C(=C\c2cccn2C)C(=O)N3)cc(OC)c1OC`: the growth is 52.1%. The figure for `O=C(Nc1nc(-c2ccc(Cl)cc2)cs1)c1cc(O)c(O)c(O)c1` is 8.69% (active). The figure for `COc1ccc(-c2csc(NC(=O)c3cc(OC)c(OC)c(OC)c3)n2)cc1` is 94.1%; for `O=C(O)c1ccc(NC(=O)c2ccc(Nc3ccnc(C(F)(F)F)c3)cc2)cc1` it is 108%; for `COc1cc(/C=C2\CCC/C(=C\c3ccc(OCC4CO4)c(OC)c3)C2=O)ccc1OCC1CO1` (stereo not drawn) it is 72.2%. As for `COc1cc(/C=C/C(=O)c2c(-c3ccc(Cl)cc3)nc3sc(C)nn23)cc(OC)c1OC`, the growth was 93.7%. In the case of `C=C1c2c(C)nn(-c3ccc(C#CCOC4OC(CO)C(O)C(O)C4O)cc3)c2N(C)C23C[C@H]1C1(C)c4c(C)nn(-c5ccc(C#CCOC6OC(CO)C(O)C(O)C6O)cc5)c4N(C)C(C)(C[C@H]12)C3` (stereo partly drawn) it was -29.8% (active). `O=C(/C(=C/c1ccc([N+](=O)[O-])cc1)c1ccccc1)c1ccccc1`: the growth was 48.6%.

On to `N#Cc1cccc(/C=C(/C(=O)c2ccccc2)c2ccccc2)c1`, for which the growth is 55.5%. For `COc1cc(/C=C/C(=O)c2c(-c3ccc(F)cc3)nc3sc(C)nn23)cc(OC)c1OC`, the growth was 15.2%. The figure for `CCOc1nc(-c2ccccc2)cc2c(O)c(C(=O)n3nc(C)cc3C)[nH]c(=O)c12` is 119%; for `COc1ccc(/C=C(\C#N)c2ccccc2)cc1` it is 78.2%. Turning to `O=C(Nc1nc(-c2ccccc2)cs1)c1cc(O)c(O)c(O)c1`, the growth was 26.4%. For the molecule `Cc1cc2c(C#N)n3c(c2cc1C)C(=O)C(c1ccccc1)Oc1ccccc1-3` (stereo not drawn), the growth is 33.1%. The figure for `CCOC(=O)/C(=C/c1ccccc1)C(=O)c1ccccc1` is 78.1%; for `COc1cc2c(C#N)n3c(c2cc1OC)C(=O)C(c1ccccc1)Oc1ccccc1-3` (stereo not drawn) it is 65.6%. In the case of `O=C1/C(=C/c2ccc([N+](=O)[O-])o2)Oc2ccc(Br)cc21`, the growth is 74%. For the molecule `c1cnc2n[nH]c(Nc3ncnc4c3sc3ncccc34)c2c1`, the growth is 104%.

Turning to `CCN1C(=O)c2ccc3c4c(ccc(c24)C1=O)C(=O)N(CCCNCc1ccccc1OC)C3=O`, the growth was -11.4% (active). In the case of `O=C(/C=C/c1ccc(Cl)cc1)c1ccccc1` it was 101%; in that of `CCOC(=O)c1c(NC(=O)C2CCCCC2C(=O)O)sc2c1CCCC2` (stereo not drawn), 92.7%. In the case of `CCC1(c2ccccc2)Oc2ccccc2-n2c(C#N)c3ccccc3c2C1=O` (stereo not drawn) it was 100%; in that of `Clc1cccc(Cc2cn3cc(-c4ccccc4)nc3s2)c1`, 47.8%; in that of `COc1ccc(-c2noc(N)c2-c2cc(OC)c3c(c2)OCO3)cc1`, 32.7%.

Consider `N#Cc1c2ccccc2c2n1-c1ccccc1OC(c1ccccc1)C2=O` (stereo not drawn), for which the growth is 30.6%. The figure for `O=C1NCN(c2ccccc2)C12CCN(CCCC(c1ccc(F)cc1)c1ccc(F)cc1)CC2` is 76.8%.

As to `COc1ccc(-c2csc(NC(=O)c3cc(O)c(O)c(O)c3)n2)cc1`, the growth is 38.6%.
